Screens from PubChem BioAssay.
Giardia FBPA inh: inhibitors of Giardia lamblia fructose-1,6-bisphosphate aldolase; purified Giardia FBPA; Potency, µM (titrated, usually from 59.6 µM), without a hit: at the highest dose activity, negative = inhibition, hits mostly inhibitors; 290,000 tested, 0.71% active; also: potency is read from the fitted curve at half-maximal effect; % is scaled to controls: 0 for no effect and ±100 for the full control effect; nearly all actives have a fitted effect of over 55% in size
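Giardia FBPA (40 nM reagent) was preincubated 10 min at RT with compound (up to 57.5 uM final), then substrate plus GAPDH/TPI/NAD/arsenate coupling system with diaphorase/resazurin was added; resorufin fluorescence (525/598 nm) was read after 20 min.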
Shiga inhibitor: inhibitors of Shiga toxin in Vero cells; 290,000 tested, 9.2% active; Vero cells, Shiga toxin protein synthesis inhibition reporter; inhibition, % at 38.7 µM; in the data active = inhibition mostly above about 28%, no sharp cut-off; inactive = mostly below about 43%; also: 0% is about no effect
RE007 growth inh: less growth of the S. pombe RE007 Vpr strain | S. pombe RE007 Vpr strain, BacTiter-Glo ATP luminescence, 24 h | Potency, µM (doses to about 92.2 µM), for the others: top-dose activity change, negative = less growth, actives largely listed as inhibitors | 360,000 tested, 0.21% active; active = well fitted falling curve with a large enough effect; inconclusive = small, poorly fitted or top-dose-only effect; inactive = no such curve, though single readings can be large or run the other way; also: potency is read from the fitted curve at half-maximal effect; % is scaled to controls: 0 for no effect and ±100 for the full control effect; nearly all actives have a fitted effect of over 50% in size
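Fission yeast RE007 carrying one integrated HIV-1 vpr copy, seeded at OD 0.01 in PMG+AL medium with 23 nL pinned compound. Grown 24 h at 30 degrees; viability read by BacTiter-Glo luminescence after 5 min.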
Tb PYK inh: inhibitors of Trypanosoma brucei pyruvate kinase | Q57TT1 | TbPYK enzyme, Kinase-Glo Plus ATP luminescence, 45 min | Potency, µM (series often up to 76.8 µM), for the others: at the top dose activity, negative = inhibition, usual class: inhibitors | 410,000 tested, 0.12% active | AID 624173; also: potency is read from the fitted curve at half-maximal effect; % is scaled to controls: 0 for no effect and ±100 for the full control effect; nearly all actives have a fitted effect of over 50% in size
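In this concentration-response screen, enzyme-free wells defined baseline while DMSO plates tracked drift. Each reaction combined TbPYK, substrate, compound and 130 uM ADP for 45 min at room temperature. Kinase-Glo Plus luminescence gave the signal.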
CHX counter: affects cycloheximide protein synthesis inhibition readout, counter-screen; AID 2314; max response, %; cell reporter, cycloheximide protein synthesis inhibition counterscreen; 300,000 tested, 12% active; in the data active = max response mostly above about 13%, no sharp cut-off; inactive = mostly below about 14%; also: read at 38.3 µM for the half of the compounds with a filed dose; 0% is about no effect
LmPK inhibitor: blocks Leishmania mexicana pyruvate kinase activity; Q27686; purified LmPK, Kinase-Glo ATP luminescence, 1 h; Potency, µM (doses to about 57.5 µM), without a hit: at the top dose activity change, negative = inhibition, hits mostly inhibitors; 290,000 tested, 0.37% active; also: potency is read from the fitted curve at half-maximal effect; % is scaled to controls: 0 for no effect and ±100 for the full control effect
Target sequence (Q27686 whole entry, looked up): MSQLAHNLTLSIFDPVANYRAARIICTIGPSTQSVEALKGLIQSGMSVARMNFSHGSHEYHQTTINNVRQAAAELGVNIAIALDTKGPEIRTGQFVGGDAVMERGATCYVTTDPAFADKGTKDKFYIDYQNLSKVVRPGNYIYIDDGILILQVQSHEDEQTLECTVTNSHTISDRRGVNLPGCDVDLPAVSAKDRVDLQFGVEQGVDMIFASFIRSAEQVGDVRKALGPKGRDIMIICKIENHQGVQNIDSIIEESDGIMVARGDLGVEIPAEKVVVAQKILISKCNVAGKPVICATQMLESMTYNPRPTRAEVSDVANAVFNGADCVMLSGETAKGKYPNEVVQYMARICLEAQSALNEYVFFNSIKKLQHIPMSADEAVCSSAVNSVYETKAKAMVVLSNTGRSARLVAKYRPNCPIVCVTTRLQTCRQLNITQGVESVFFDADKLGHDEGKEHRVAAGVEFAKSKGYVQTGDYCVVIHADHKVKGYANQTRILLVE
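In 50 mM imidazole pH 7.2 with 7 mM MgCl2, LmPK (0.1 nM) turned over PEP (0.5 mM) and ADP (0.1 mM) for 1 h at room temperature. Luciferase read-out of ATP.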
* = called active by the depositor; ? = inconclusive; . = not tested or not shown; [ ] = another dose, or the depositor's remark. This is one part of a sample in which hits are shown more often than they occur. Unless noted, calls follow the shape of the dose curve; as a rule, active = well fitted curve in the direction sought with a large enough effect; inconclusive = small, poorly fitted or top-dose-only effect, or another doubt; inactive = no such curve, though single readings can be large; an effect the other way counts as inactive or inconclusive.

SMILES | Giardia FBPA inh | Shiga inhibitor | RE007 growth inh | Tb PYK inh | CHX counter | LmPK inhibitor
CCOc1ccc(NC(=O)c2ccc(NC(=O)N3CCSc4ncccc43)cc2)cc1 | . | . | . | -1%[15.4 µM] | . | .
CC1(C(=O)NCc2ccccc2)CN(S(C)(=O)=O)CC(=O)N1CCCn1ccnc1 (configuration not stated) | . | . | 0% | . | . | .
CC(=O)N1CCc2c(sc3c2c(=O)n(-c2ccccc2)c(=O)n3CC(=O)c2ccc(F)cc2)C1 | . | . | . | -2% | . | .
c1ccc(OCCOc2ncnc3sccc23)cc1 | 3% | 69* | -3% | -4% | 38* | -11%
CCOC(=O)c1c(N)n(-c2ccccc2CC)c2nc3ccccc3nc12 | . | . | . | 5% | . | .
Cc1nc(-c2ccc(C)c(N3CCN(C(=O)Nc4cccc(Cl)c4C)CC3)c2)no1 | . | . | . | 5% | . | .
C/C(=N/N1CCN(Cc2cccc3ccccc23)CC1)c1ccco1 | 8% | 17* | -21% | -3% | 11 | -15%
COc1ccc(-c2nc(C#N)c(N3CCC(C)CC3)o2)cc1 | -13% | 13 | -5% | -14% | 16* | 0%
O=C(NCc1ccccc1)c1ccc(S(=O)(=O)NCc2ccco2)cc1 | 12% | 53* | 4% | -6% | 38* | -1%
COc1cccc2cc(C(=O)Nc3ccc(F)cc3)c(=Nc3ccc(C(=O)O)cc3)oc12 | 6% | 76* | -3% | 3% | 51* | -1%
CCOc1ccc(C(=O)/C=C/c2ccc(OC)c(OC)c2)cc1 | -12% | 26 | ? | 2% | 1 | -11%
c1ccc2[nH]c(SCc3cn4ccccc4n3)nc2c1 | -11% | 54* | -17% | -2% | 20* | -2%
C=CCNC(=O)NC(=S)c1ccccc1 | -14% | 24 | -26% | 4% | 23* | -10%
Cc1ccsc1C(=O)Nc1nccs1 | ? | 60* | 4% | -4% | 16* | ?
COc1ccc(OC)c(NC(=O)c2csnn2)c1 | . | . | . | -21% | . | .
O=C(NCc1ccccc1)c1ccc(-c2ccc(F)cc2)o1 | 0% | 59* | -19% | -12% | 25* | 6%
CCC(CC)NC(=O)c1oc2ccccc2c1COc1ccccc1 | 1% | 25 | 4% | -10% | 8.4* | 2%
CC[n+]1cccc(-c2nc3ccccc3s2)c1 | -1% | 57 | -8% | -6% | 39* | 1%
O=C(CCNc1ccccc1)c1ccc2c(c1)OCO2 | 6% | 71* | 32µM* | 3% | 63* | -13%
O=C(Nc1ccc(N2CCN(C(=O)c3ccco3)CC2)cc1)c1ccccc1 | -7% | 14 | -26% | -8% | 12* | -3%
O=C(Nc1ncc2c(n1)-c1ccccc1CC2)c1ccccc1 | -8% | 63* | -14% | 13% | 20* | -1%
CC(/C=N/Nc1ncc(C)c(=O)[nH]1)=C\c1ccccc1 | -11% | 25 | 8% | 4% | 13 | 5%
c1ccc(CN2CCN(c3cnc4ccccc4n3)CC2)cc1 | -2% | 131* | -2% | -4% | 52* | 4%
CC(C)N1C(=O)c2ccccc2NC(=O)C1C(=O)NCc1cccc(C(F)(F)F)c1 (configuration not stated) | . | . | 9% | . | . | .
CCc1ccc2occ(CC(=O)Nc3ccc(OC)c(Cl)c3)c2c1 | . | 37* | . | -8% | 13 | .
SMILES | Giardia FBPA inh | Shiga inhibitor | RE007 growth inh | Tb PYK inh | CHX counter | LmPK inhibitor
CCCCCCCCCCCCCCCC(=O)O[C@H](CC(=O)O)C[N+](C)(C)C | 13% | . | . | . | . | .
Cc1cc(NC(=O)c2ccc(Cl)cc2)cc(C)c1OCC(=O)N1CCOCC1 | . | 77* | -2% | -1% | 33* | -6%
O=C(/C=C/c1ccccc1)OCC(=O)c1c[nH]c2ccccc12 | . | . | 5% | -6% | . | .
O=C(CCCc1cccs1)Nc1ccc2c(c1)OCO2 | -1% | 89* | 0% | -2% | 31* | 7%
Nc1nc(-c2ccc(NC(=O)c3ccco3)cc2)cs1 | 1% | 40* | -24% | 1% | 17* | -18%
COc1ccc(-c2cc(-c3ccc4c(c3)NC(=O)CO4)nc3c2COc2ccc(C)cc2-3)cc1 | . | . | . | 0% | . | .
CC1CCCN(C(=O)C2CCN(Cc3ccc4c(c3)OCO4)CC2)C1 (configuration not stated) | -6% | -15 | 11% | 25% | -9 | -1%
Fc1ccc(-c2c[nH]c(=S)n2Cc2ccccc2)cc1 | -3% | -3 | 25% | ? | -3 | 3.5µM*
Cc1cc(C)nc(NC(=O)/C=C/c2ccccc2Cl)c1 | -2% | 32* | -26% | -5% | 30* | -12%
CC1CCc2c(sc(NC(=O)c3cc(-c4ccc(F)cc4)on3)c2C(N)=O)C1 (configuration not stated) | . | . | . | 2% | . | .
O=C(CCCCCN1C(=O)CCC1=O)Nc1ccc2c(c1)OCO2 | 0% | 17 | 6% | -3% | 9 | 6%
CCC1C(=O)NCCN1C(=O)c1cccc(OC2CCN(S(=O)(=O)N(C)C)CC2)c1 (configuration not stated) | . | 52 | 4% | 2% | 38* | -2%
CCOC(=O)CN1C(=O)c2ccccc2C1=O | 7% | -8 | 15% | -6% | -5 | -11%
COc1ccc(S(=O)(=O)Nc2cc(S(=O)(=O)c3ccccc3)c(O)c(C)c2C)cc1 | . | . | . | -1% | . | .
CCOC(=O)c1[nH]c(=S)n(Cc2ccccc2)c1C(=O)OCC | . | . | 3% | ? | . | .
CCCCN(CC)C(=O)c1cc2cc3ccc(Cl)cc3nc2o1 | 6% | 64* | . | 1% | 33* | 1%
COc1ccccc1C(=O)Nc1ccccc1N1CCN(S(C)(=O)=O)CC1 | 20% | 7 | -9% | -3% | 1 | 3%
Cc1cccc(/C=N/NC(=O)NC23CC4CC(CC(C4)C2)C3)n1 | 12% | 32 | 3% | 0% | 20* | -4%
Cc1cc(C(=O)CSc2cccc[n+]2[O-])c(C)n1-c1ccccc1 | 1% | 85* | -14% | -5% | 47* | -5%
c1ccn(-c2ccc(N3CCOCC3)cc2)c1 | 1% | 49* | -23% | 0% | 38* | -18%
CC1CCc2c(sc(NC(=O)c3cc(-c4cccc(Cl)c4)on3)c2C(N)=O)C1 (configuration not stated) | . | . | . | 0% | . | .
CCC(=O)Nc1ccc2c(c1)ncn2-c1ccc(OC)cc1 | -7% | 66* | 16% | -3% | 46* | 2%
Cc1c(Cl)cccc1NC(=S)NCCC(c1ccccc1)c1ccccc1 | -2% | 17 | 26% | -1% | 10 | 3%
CCc1cccc(C)c1NC(=O)c1cnn(-c2ccc(OC)cc2)c1C1CCN(C(=O)OC(C)(C)C)CC1 | . | . | . | -2%[15.4 µM] | . | .
CCCNC(=O)N1CCC(n2nccc2NC(=O)CCOc2ccccc2)CC1 | . | -3 | 33% | 4% | 0 | -8%
O=C(O)CCc1ccc(-c2ccc(Cl)cc2)o1 | 9% | 36 | -11% | ? | 12 | -9%
COc1ccc(C(=O)OCc2cc(=O)n3nc(C4CC4)sc3n2)cc1OC | . | . | . | 0% | . | .
COc1ccc(-n2ncc3c(N(C)C4CCCCC4)ncnc32)cc1 | -2% | 74* | 3% | 1% | 45* | -4%
OC(COc1cccc2ccccc12)CN1CCOCC1 (configuration not stated) | . | . | 6% | 1% | . | .
